Compounds with a hit are over-represented: about 22% of the library has one in this group of screens.
Pf growth 48h – Primary qHTS for delayed death inhibitors of the malarial parasite plastid, 48 hour incubation. P. falciparum luciferase growth in erythrocytes, 48 h. Potency, µM (doses to about 28.7 µM), for the others: at the highest dose activity change, negative = inhibition, usual class: inhibitors. 310,000 compounds, 5.9% hits; also: potency is read from the fitted curve at half-maximal effect; % is scaled to controls: 0 for no effect and ±100 for the full control effect
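Here the parasites carry a stable luciferase gene and grow inside erythrocytes in Albumax-based RPMI medium with compound for one erythrocytic cycle. Activity is scored as loss of luminescent signal.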
Pf growth 96h – Primary qHTS for delayed death inhibitors of the malarial parasite plastid, 96 hour incubation. P. falciparum luciferase reporter growth, 96 h. Potency, µM (top dose mostly 28.7 µM), for inactives: top-dose activity change, negative = inhibition, actives largely listed as inhibitors. 320,000 compounds, 6.9% hits. AID 504834, 2011; also: potency is read from the fitted curve at half-maximal effect; % is scaled to controls: 0 for no effect and ±100 for the full control effect
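Two-generation exposure (96 h) targets delayed-death phenotype. Reporter parasites carrying integrated firefly luciferase, in red cells at 2% hematocrit and 0.05% parasitemia final, kept at 37 C, 5% CO2; luminescence loss indicates inhibition.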
Shiga toxin inh – A qHTS for Small Molecule Inhibitors of Shiga Toxin | Vero cells, Shiga toxin protein synthesis inhibition reporter | inhibition, % at 38.7 µM | 290,000 compounds, 9.2% hits; in the data active = inhibition mostly above about 28%, no sharp cut-off; inactive = mostly below about 43%; also: 0% is about no effect
LmPK inhibitor – qHTS Assay for Inhibitors of Leishmania Mexicana Pyruvate Kinase (LmPK) | AID 1721, 2009 | Potency, µM (titrated, usually from 57.5 µM), for the others: at the highest dose activity change, negative = inhibition, hits mostly inhibitors | purified LmPK, Kinase-Glo ATP luminescence, 1 h | 290,000 compounds, 0.37% hits; also: potency is read from the fitted curve at half-maximal effect; % is scaled to controls: 0 for no effect and ±100 for the full control effect
Target sequence (Q27686 whole entry, looked up): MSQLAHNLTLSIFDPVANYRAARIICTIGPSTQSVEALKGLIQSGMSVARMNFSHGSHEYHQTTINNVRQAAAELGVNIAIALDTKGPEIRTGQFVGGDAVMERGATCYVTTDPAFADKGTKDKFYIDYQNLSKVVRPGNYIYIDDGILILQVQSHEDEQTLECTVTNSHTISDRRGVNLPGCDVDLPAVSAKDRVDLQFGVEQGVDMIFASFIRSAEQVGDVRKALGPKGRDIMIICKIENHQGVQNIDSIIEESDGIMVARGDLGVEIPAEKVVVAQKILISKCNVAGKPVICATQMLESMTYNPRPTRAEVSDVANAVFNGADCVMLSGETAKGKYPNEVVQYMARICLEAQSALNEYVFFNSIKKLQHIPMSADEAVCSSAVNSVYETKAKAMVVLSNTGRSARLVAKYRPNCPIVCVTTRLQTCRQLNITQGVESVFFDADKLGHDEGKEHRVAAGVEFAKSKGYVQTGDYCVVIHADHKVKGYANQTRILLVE
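In 50 mM imidazole pH 7.2 with 7 mM MgCl2, LmPK (0.1 nM) turned over PEP (0.5 mM) and ADP (0.1 mM) for 1 h at room temperature. Luciferase read-out of ATP.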
Cycloheximide cs – Cycloheximide Counterscreen for Small Molecule Inhibitors of Shiga Toxin; max response, %; 300,000 compounds, 12% hits; AID 2314, 2010; cell reporter, cycloheximide protein synthesis inhibition counterscreen; in the data active = max response mostly above about 13%, no sharp cut-off; inactive = mostly below about 14%; also: read at 38.3 µM for the half of the compounds with a filed dose; 0% is about no effect
* = called active by the depositor; ? = inconclusive; · = no result shown; [ ] = dose if it differs, or a comment. Unless noted, calls follow the shape of the dose curve; as a rule, active = well fitted inhibition curve with a large enough effect; inconclusive = small, poorly fitted or top-dose-only effect, or another doubt; inactive = no such curve, though single readings can be large or run the other way.

SMILES	Pf growth 48h	Pf growth 96h	Shiga toxin inh	LmPK inhibitor	Cycloheximide cs
OC[C@@H]1OC(O)[C@H](O)[C@H](O)[C@H]1O (some centres not stated)	·	·	-13.6	·	1.7
CN(Cc1cn(C)nc1-c1ccccc1F)CC1CCCCO1 (configuration not stated)	34.5%	?	-4.0	-0.3%	-1.3
O=c1c2c(nc3cc(-c4ccc(Cl)cc4)[nH]n13)CCS2	76.1%	-76.7%	30.2	-16.9%	50.7*
Cc1cccc(Nc2nc(N)c([N+](=O)[O-])c(NCc3ccccc3)n2)c1	?	?	-8.7	0.2%	0.8
O=C(O)c1cccc2nc3ccccc3nc12	?	48.6%	-4.3	-5.0%	1.7
COc1cc(Cl)ccc1OCc1cc(C(=O)N2CCN(c3ccccn3)CC2)no1	11.0%	-10.2%	17.0	-0.2%	12.5
O=[N+]([O-])c1ccc(COc2ccc(-c3[nH]ncc3-c3ccccc3)c(O)c2)cc1	13.1µM*	6.57µM*	-14.5	-0.6%	-1.9
CC(C)(C)c1ccc(-c2cc(-c3ccccc3O)[nH]n2)cc1	0.0%	-11.7%	58.9*	0.7%	27.1*
CCOCCn1c(-c2ccc(OC)cc2)nc2ccccc21	·	118.4%	29.1	-3.5%	21.6
O=C(Nc1nc2c(Br)cc(Br)cc2c(=O)s1)C1CCC1	2.33µM*	25.0%	-10.1	-1.8%	1.6
COc1ccc(CN(C)C(=O)Cc2c[nH]c3ccccc23)cc1	2.3%	8.1%	18.0	0.9%	8.9
COc1ccc2cc(C(N)=O)/c(=N\NC(=O)c3ccccc3)oc2c1	25.8%	39.0%	68.3*	0.4%	43.6*
Cc1ccc(-c2nc3ccccn3c2C=O)cc1	52.9%	?	65.7*	?	31.7*
O=C(O)c1nccnc1C(=O)Nc1ccc(Cl)cn1	16.8%	5.9%	-23.7	-1.3%	-1.1
COc1ccc(OC)c(CN(CCN2CCOCC2)C(=O)Nc2ccccc2)c1	19.8%	39.0%	43.1*	-3.9%	9.2
CCN(CC)c1ccc(/C=N/NC(=O)CNC(=O)C2COc3ccccc3O2)c(O)c1 (configuration not stated)	?	?	7.7	-1.3%	-1.4
Cc1ccc(C(=O)NCCN2C3=NC[C@H](Cc4ccc(O)cc4)N3C[C@H]2Cc2ccc(O)cc2)cc1Br	4.15µM*	2.94µM*	-10.3	3.5%	-5.6
CCSc1nc2ccccc2c(=O)n1Cc1ccc(F)cc1	-13.7%	29.6%	15.1	1.6%	29.4
CCOC(=O)CN(C(=O)CNC(=O)c1ccco1)C(C(=O)NC1CCCCC1)c1cccnc1 (configuration not stated)	20.5%	-14.8%	16.1	1.0%	1.7
CC(=O)OCC1=C(C(=O)O)N2C(=O)[C@@H](NC(=O)CSc3ccncc3)[C@@H]2SC1	-3.2%	?	·	·	·
CC(C)CC(=O)Nc1ccc2c(c1)nc(CCN1CCOCC1)n2C	14.2%	-11.5%	19.2	-1.1%	-1.9
CCCC(c1nnnn1Cc1ccc(OC)cc1)N1CCN(c2ccccc2OC)CC1 (configuration not stated)	10.4µM*	·	9.1	-6.7%	-3.9
O=C1C2CC=CCC2C(=O)N1c1ccc(NCCc2ccc(O)cc2)c([N+](=O)[O-])c1 (configuration not stated)	4.5%	?	63.0*	4.3%	33.0*
O=C(CCN1CCN(c2ccccc2F)CC1)Nc1ccc2c(c1)OCO2	-5.2%	3.29µM*	-6.0	2.7%	-2.9
C=CCn1c(C(C)C)nc2ccccc21	-4.1%	11.0%	-10.1	-3.5%	-6.6
O=C1CC(c2ccc(F)cc2)Cc2nc(N3CCc4ccccc43)ncc21 (configuration not stated)	22.5%	20.8%	22.0	-3.0%	2.9
CN1CCN(c2ccc(NC(=O)c3cc4ccccc4o3)cc2)CC1	0.7%	-1.9%	57.4	-0.2%	33.4*
O=C(O)Cc1ccc(NC(=O)Nc2ccc(Br)cc2)cc1	8.6%	?	25.3	1.8%	8.8
Cc1cccc(NC(=O)c2sc3nc(N)c(C#N)cc3c2N)c1	?	?	72.0*	0.9%	31.3*

Screening results (PubChem BioAssay)
